Our source for the Potency values is PubChem BioAssay (NCATS).

A short description of experiment [1]: Quantitative High-Throughput drug screen in 47 multiple myeloma cell lines against the NCATS MIPE library collection: INA6_PLB cell viability assay (AID 1918965; note: nearly all actives have a fitted effect of over 55% in size). A digest of the protocol: (§1)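 Myeloma cell lines, 500 cells per well, exposed to MIPE 4.0 library compounds for 48 h at 37C, 5% CO2. Viability from ATP by CellTiter-Glo luminescence; normalised to DMSO (100%) and media-only (0%) wells.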

Experiment [2] is described as follows: Quantitative High-Throughput drug screen in 47 multiple myeloma cell lines against the NCATS MIPE library collection: KMS27_JCRB cell viability assay (AID 1918970). Note: nearly all actives have a fitted effect of over 30% in size. A digest of the protocol: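 CellTiter-Glo luminescence after 48 h drug exposure at 37 °C; 500 cells/well, 1536-well format, pin-tool compound addition; DMSO = 100%, media-only = 0% viability.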

The nature of experiment [3]: Quantitative High-Throughput drug screen in 47 multiple myeloma cell lines against the NCATS MIPE library collection: KMS12PE_JCRB cell viability assay (AID 1918972). For viability: series mostly up to about 46 µM. Note: nearly all actives have a fitted effect of over 30% in size. A digest of the protocol:
as §1

Experiment [4] in a line: Quantitative High-Throughput drug screen in 47 multiple myeloma cell lines against the NCATS MIPE library collection: KMS20_JCRB cell viability assay (AID 1918973). Note: nearly all actives have a fitted effect of over 45% in size. A digest of the protocol:
(§2)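 Primary qHTS used for cherry-picking: cells at 500/well, library compounds for 48 h (37C, 5% CO2), luminescent ATP assay.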

Experiment [5] is described as follows: Quantitative High-Throughput drug screen in 47 multiple myeloma cell lines against the NCATS MIPE library collection: JJN3_DSMZ cell viability assay (AID 1918966; note: nearly all actives have a fitted effect of over 50% in size). A digest of the protocol:
as §2

The nature of experiment [6]: Quantitative High-Throughput drug screen in 47 multiple myeloma cell lines against the NCATS MIPE library collection: H1112_PLB cell viability assay (AID 1918967; note: nearly all actives have a fitted effect of over 30% in size). A digest of the protocol:
as §2

A short description of experiment [7]: Quantitative High-Throughput drug screen in 47 multiple myeloma cell lines against the NCATS MIPE library collection: Karpas25_ECACC cell viability assay (AID 1918968; note: nearly all actives have a fitted effect of over 35% in size). A digest of the protocol:
as §2

Experiment [8] can be described thus: Quantitative High-Throughput drug screen in 47 multiple myeloma cell lines against the NCATS MIPE library collection: KMS26_JCRB cell viability assay (AID 1918975). Note: nearly all actives have a fitted effect of over 45% in size. A digest of the protocol:
(§3)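 Inhibition of cell viability is measured here. Each line was plated at 500 cells per well, treated with MIPE 4.0 drugs, kept 48 hours at 37C, then assayed for ATP content by CellTiter-Glo luminescence.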

The nature of experiment [9]: Quantitative High-Throughput drug screen in 47 multiple myeloma cell lines against the NCATS MIPE library collection: KMS12BM_JCRB cell viability assay (AID 1918971). Note: nearly all actives have a fitted effect of over 35% in size. A digest of the protocol:
as §3

SMILES strings stand for the structures. Inconclusive results are not listed. The source made the active and inactive calls. Calls come from the whole dose curve; as a rule, active = well fitted cell-killing curve with a large enough effect; inconclusive = small, poorly fitted or top-dose-only effect, or effect the other way; inactive = no such curve, though single readings can be large or run the other way.
Potency is the fitted concentration of half-maximal effect.

Take `C=CCc1ccc(O)c(-c2ccc(O)c(CC=C)c2)c1`: the Potency in experiment [1] is 18.7 µM (active); in experiment [2], 23.5 µM (active); in [3] it was 20.9 µM (active); in experiment [4], 23.5 µM (active).
Take `COC(=O)C1=CO[C@@H](O)[C@@H]2C(CO)=CC[C@@H]12`: the Potency in experiment [5] is 11.8 µM (active). Also, the Potency entry in experiment [6] is “inactive”.
In the case of `NC[C@@H]1O[C@@H](O[C@H]2[C@@H](O)[C@H](O[C@@H]3[C@@H](O)[C@@H](N)C[C@H](N)[C@H]3O[C@H]3O[C@H](CN)[C@@H](O)[C@@H](O)[C@H]3N)O[C@H]2CO)[C@H](N)[C@@H](O)[C@@H]1O`, the Potency result in experiment [5], in experiment [6], in experiment [7], in experiment [2], in experiment [3] and in experiment [8] was “inactive” in each case.
As for `COc1ccc2c(Oc3ccc(NC(=O)c4c(C)n(CC(C)(C)O)n(-c5ccccc5)c4=O)cc3F)ccnc2c1`, the Potency in [5] was 8.33 µM (active); in experiment [6], 20.9 µM (active); in experiment [2] it was 20.9 µM (active); in experiment [9], 33.2 µM (active); in experiment [3], 26.4 µM (active). The Potency result in experiment [8] was “inactive”.
With `CC1(C)CCC[C@@]2(C)[C@@H]1CC[C@@]1(C)OC(=O)C[C@H]21`, the Potency entry in [5], in experiment [6] and in experiment [7] was “inactive” in each case. Also, the Potency in experiment [3] is 14.8 µM (active).
Turning to `COC1CCC(N(C(=O)C2CCC(C)CC2)c2cc(C3=CCCCC3)sc2C(=O)O)CC1` (configuration not stated), the Potency in [1] was 23.5 µM (active). The Potency entry in experiment [2], in experiment [3], in experiment [4] and in experiment [8] was “inactive” in each case.
For the compound `CC[C@@H]1C=C(C)C[C@H](C)C[C@H](OC)[C@H]2O[C@@](O)(C(=O)C(=O)N3CCCC[C@@H]3C(=O)O[C@H](C(C)=C[C@@H]3CC[C@H](Cl)[C@H](OC)C3)[C@H](C)[C@@H](O)CC1=O)[C@H](C)C[C@H]2OC`, the Potency in [5] is 20.9 µM (active); in [6], 18.7 µM (active); in experiment [2], 8.33 µM (active); in [3], 7.43 µM (active).
Turning to `COc1ccc(-c2oc3c(CC=C(C)C)c(OC4O[C@H](CO)[C@@H](O)[C@H](O)[C@@H]4O)cc(O)c3c(=O)c2OC2O[C@@H](C)[C@H](O)[C@@H](O)[C@@H]2O)cc1` (some centres not stated), the Potency in [5] is 18.7 µM (active); in experiment [6], 23.5 µM (active); in experiment [7], 20.9 µM (active); in experiment [2] it was 11.8 µM (active); in [9], 18.7 µM (active); in [3], 8.33 µM (active). The Potency in experiment [8] was 23.5 µM (active).
Consider `c1ccc2c(Cc3c[nH]c4ccccc34)c[nH]c2c1`, for which the Potency in experiment [5] is 26.4 µM (active); in [6], 1.05 µM (active); in [7] it was 1.05 µM (active); in experiment [2] it was 7.43 µM (active); in experiment [9] it was 20.9 µM (active); in experiment [3] it was 5.9 µM (active). Besides, the Potency in [4] was 2.96 µM (active); in experiment [8], 4.69 µM (active).
Turning to `Cc1c(O)cccc1C(=O)N[C@@H](CSc1ccccc1)[C@H](O)CN1C[C@H]2CCCC[C@@H]2C[C@@H]1C(=O)NC(C)(C)C`, the Potency is 18.7 µM (active) in [5]; 14.8 µM (active) in [7]; 16.6 µM (active) in experiment [2]; 20.9 µM (active) in experiment [9]; 10.5 µM (active) in experiment [3]; 29.6 µM (active) in [8].
For `Cc1ccc(C(=O)Nc2cccc(C(F)(F)F)c2)cc1Nc1nc(-c2cccnc2)nc2c1cnn2C`, the Potency is 18.7 µM (active) in [5]; 14.8 µM (active) in experiment [6]; 13.2 µM (active) in [7]; 13.2 µM (active) in [9]; 8.33 µM (active) in [4]; 13.2 µM (active) in [8]. The Potency result in experiment [2] and in experiment [3] was “inactive” throughout.
For the compound `O=C1c2c(O)cc(O)cc2O[C@H](c2cc(O)c(O)c(O)c2)[C@H]1O`, the results for the Potency in [5] and in [8] were 16.6 µM (active) and 20.9 µM (active), respectively. For the same compound, the Potency result in experiment [6], in [2] and in experiment [3] was “inactive” each time.
On to `O=C(O)C(O)Cc1ccc(O)c(O)c1` (configuration not stated), for which the Potency in [5] was 23.5 µM (active); in [8], 20.9 µM (active). Further, the Potency result in experiment [6], in experiment [2] and in experiment [3] was “inactive” throughout.
For the compound `CO[C@H]1C[C@@H]2CC[C@@H](C)[C@@](O)(O2)C(=O)C(=O)N2CCCC[C@@H]2C(=O)O[C@H]([C@H](C)C[C@@H]2CC[C@H](OCCO)[C@H](OC)C2)CC(=O)[C@H](C)C=C(C)[C@@H](O)[C@@H](OC)C(=O)[C@H](C)C[C@H](C)C=CC=CC=C1C`, the Potency in [5] is 6.62 µM (active); in [7], 1.05 µM (active); in experiment [2], 4.18 µM (active); in experiment [9], 4.18 µM (active); in experiment [4] it was 3.72 µM (active). For the same compound, the Potency entry in experiment [6] is “inactive”.
On to `O=C(O)C=Cc1ccc(O)c(O)c1`, for which the Potency in experiment [5] is 10.5 µM (active); in [2] it was 16.6 µM (active); in experiment [9], 20.9 µM (active). Besides, the Potency entry in experiment [6] was “inactive”.
As for `CS(=O)c1ccc(-c2nc(-c3ccc(F)cc3)c(-c3ccncc3)[nH]2)cc1` (configuration not stated), the Potency was 2.15 µM (active) in experiment [5]; 48.1 µM (active) in experiment [6]; 8.55 µM (active) in experiment [7]; 21.5 µM (active) in experiment [2]; 21.5 µM (active) in [3].
Regarding `COc1ncc(-c2ccc3nccc(-c4ccnnc4)c3c2)cc1NS(=O)(=O)c1ccc(F)cc1F`, the Potency in [5] was 0.118 µM (active); in experiment [9], 0.0662 µM (active); in experiment [3] it was 0.0935 µM (active); in experiment [8] it was 0.0526 µM (active).
In the case of `COc1cc(O)c2c(c1)C(=O)c1cc(C)cc(O)c1C2=O`, the Potency result in experiment [6], in experiment [7], in experiment [2], in experiment [9], in [3] and in experiment [4] was “inactive” throughout. Besides, the Potency entry in [8] is “inactive”.
In the case of `CO[C@H]1C[C@@H]2CC[C@@H](C)[C@@](O)(O2)C(=O)C(=O)N2CCCC[C@@H]2C(=O)O[C@H]([C@H](C)C[C@@H]2CC[C@H](OP(C)(C)=O)[C@H](OC)C2)CC(=O)[C@H](C)C=C(C)[C@@H](O)[C@@H](OC)C(=O)[C@H](C)C[C@H](C)C=CC=CC=C1C`, the Potency is 18.7 µM (active) in experiment [6] and 20.9 µM (active) in experiment [7].
Take `COc1ccc2cccc(CCNC(C)=O)c2c1`: the Potency result in experiment [6], in experiment [7], in experiment [2] and in experiment [3] was “inactive” in each case.
As to `O=c1cc(-c2ccccc2)oc2cc(O)cc(O)c12`, the Potency result in experiment [6] is “inactive”.
Turning to `CC(C)C(C)C=CC(C)C1CCC2C3=CC=C4CC(O)CCC4(C)C3CCC21C` (configuration not stated), the Potency entry in experiment [6], in [7], in [9] and in experiment [3] was “inactive” throughout.
